Each sequence was assayed on RARb:RXRa (NR concentration 270 nM, RXRa partner concentration 90 nM) (assay: PBM binding z-score (relative to random genomic background probes); higher = stronger binding; sequences stand for … in GC…GCGATTGACAGCGTAGAATGAAGG).
In short: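 Scanned fluorescence from custom Agilent 4×180K protein-binding microarrays was regression-normalized. Binding z-scores use random background probes as reference. Ligand-free nuclear receptor dimers were incubated on the arrays for 1 h and detected with antibodies against each partner (one per run).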
CCGAGTAGGTTACGAGGGGGCATTCAATGCGAAT was tested, and the PBM binding z-score was 2.14.
In the case of CCGAGTAGGTTACGAGGGGGCATTTAGTGCGAAT, the PBM binding z-score is reported as 2.09.
TCGAGTAGGTTACGGGGGGATTCAGGGATGAAGA gave a PBM binding z-score of 2.8.
For CTGAGTAGGTTACGAGGGGGCATTCAGTGCGAAT, the PBM binding z-score was 2.26.
For CTATGTAGGTTAAGGGGGTCATACAGTTTGAAAG, the PBM binding z-score was 3.77.
CTATGTAGGTTAAGGGGGTCTTTCAGTTTGAAAG was tested, and the PBM binding z-score was 1.89.
CCGAGTAGGTTACGAGGGGGCAATCAGTGCGAAT was tested, and the PBM binding z-score was 2.16.
CCGAGTAGGTTACCAGGGGGCATTCAGTGCGAAT was tested, and the PBM binding z-score was 2.33.
In the case of TCGAGTCGGTTACGGGGGCATTCAGGGATGAAGA, the PBM binding z-score is reported as 1.71.
TCGAGTAGGTTACGGGGACATTCAGGGATGAAGA gave a PBM binding z-score of 1.43.
CTATGTAGGTTAAGGGGGTCATTCCGTTTGAAAG gave a PBM binding z-score of 3.33.
For CTATGTAGGTTGAGGGGGTCATTCAGTTTGAAAG, the PBM binding z-score was 3.4.
Sequence CCGAGTGGGTTACGAGGGGGCATTCAGTGCGAAT has a PBM binding z-score of 1.65.
For CCGAGTAGGTTATGAGGGGGCATTCAGTGCGAAT, the PBM binding z-score was 2.06.
CCGAGTAGGTAACGAGGGGGCATTCAGTGCGAAT gave a PBM binding z-score of 1.31.
Work on CCGGGTAGGTTACGAGGGGGCATTCAGTGCGAAT yielded a PBM binding z-score of 2.21.
Work on CCGAGTAGCTTACGAGGGGGCATTCAGTGCGAAT yielded a PBM binding z-score of 0.8.
CTATGAAGGTTAAGGGGGTCATTCAGTTTGAAAG gave a PBM binding z-score of 4.05.
CCGAGTAGGTTACGAGGAGGCATTCAGTGCGAAT was tested, and the PBM binding z-score was 0.685.
With CTCTGTAGGTTAAGGGGGTCATTCAGTTTGAAAG the PBM binding z-score was 3.6.
CTATGGAGGTTAAGGGGGTCATTCAGTTTGAAAG showed a PBM binding z-score of 4.01.
With TCGAGTAGGTTACGGGGGCATTCACGGATGAAGA the PBM binding z-score was 2.51.
Work on CTATGTAGGTTAAGGGGGTCATTCAGTTTGAAAG yielded a PBM binding z-score of 3.73.
In the case of CCGAGTAGGTTACGAGGGGGCCTTCAGTGCGAAT, the PBM binding z-score is reported as 1.47.
With CCGAGTAGGTTACGAGGGGGCATTCACTGCGAAT the PBM binding z-score was 2.12.
For CCGAGTAGGTTACGAGGGGGCATTCATTGCGAAT, the PBM binding z-score was 1.94.
CTATATAGGTTAAGGGGGTCATTCAGTTTGAAAG showed a PBM binding z-score of 3.91.
CAGAGTAGGTTACGAGGGGGCATTCAGTGCGAAT was tested, and the PBM binding z-score was 2.45.
CTATGTAGGTTAAGGGGTTCATTCAGTTTGAAAG showed a PBM binding z-score of 1.82.
For CCGAGTAGGTTACGAGGCGGCATTCAGTGCGAAT, the PBM binding z-score was 0.768.
For CTAAGTAGGTTAAGGGGGTCATTCAGTTTGAAAG, the PBM binding z-score was 3.43.
TCGAGTAGGCTACGGGGGCATTCAGGGATGAAGA showed a PBM binding z-score of 0.961.
CCATGTAGGTTAAGGGGGTCATTCAGTTTGAAAG was tested, and the PBM binding z-score was 3.46.
CTATGTAGGTTAAGGGTGTCATTCAGTTTGAAAG gave a PBM binding z-score of 1.56.
CTATGTAGGCTAAGGGGGTCATTCAGTTTGAAAG showed a PBM binding z-score of 2.69.
CCGAGTAGGTTACGAGGGGGCTTTCAGTGCGAAT was tested, and the PBM binding z-score was 1.41.
For CTATGTAGGTTAAGGGGGTCATTCGGTTTGAAAG, the PBM binding z-score was 3.54.
CTATGTTGGTTAAGGGGGTCATTCAGTTTGAAAG gave a PBM binding z-score of 3.51.
CCGAGTAGGTTACGAGGGGGCATCCAGTGCGAAT gave a PBM binding z-score of 2.1.

Source: the supplement of paper PMC6555819
